# Data as given in ChEMBL document CHEMBL3988442, “University of Dundee, Small-Polar-MMV Screening Library” (2021).
# Out of some 53,000 compounds screened, about 900 (1.7%) showed an effect of 50% or more. This is one part of a sample in which strong results are shown more often than they occur.
# Test system: Mycobacterium tuberculosis
# Assay: Cornell - Phenotypic assay to identify agents that inhibit growth of Mycobacterium tuberculosis
# Type: functional
# Set-up: scale not given: direction of the effect not stated beside the values
# Conditions: 10 mM as filed; unlikely as a test dose
row,Structure (SMILES),Percent Effect [%]
1,O=C1CC(c2ccccc2C(F)(F)F)c2sc(N3CCOCC3)nc2N1 (centres undefined),43.16
2,CC(C)CCN1N=C(C(=O)N2CCCCCC2)S(=O)(=O)c2ccccc21,8.314
3,CCS(=O)(=O)Nc1cnn(Cc2cccc(C)c2)c1,56.26
4,COC(=O)c1sccc1S(=O)(=O)N1CCC(Oc2cnccn2)CC1,11.89
5,Cc1nc(CCN2CCC(Oc3ccccc3F)CC2)c(C)s1,4.042
6,Cc1ccccc1CN1CCCC1c1cccc(Nc2nccs2)n1 (centres undefined),44.82
7,Cc1nc(Nc2nncs2)cc(C2CCCN2C)n1 (centres undefined),-51.01
8,CCOc1nnc(CN(C)C2CCCN(c3cccnn3)C2)s1 (centres undefined),26.02
9,Cc1nn(C)c(C)c1CCn1cncc1-c1ccc2c(c1)CC(C)N2C.Cl (centres undefined),64.61
10,COc1cccc(CC(C)NC(=O)NCCNC(C)=O)c1 (centres undefined),11.1
11,Cc1nn(C)cc1C(=O)Nc1cccc(CN2CCC(CO)CC2)c1,-50.57
12,CSc1nccc(-c2cccc(-c3ccn(CC4COCCO4)n3)c2)n1 (centres undefined),71.9
13,N#Cc1ncn(CC(=O)Nc2cc(Cl)ccc2F)n1,104.7
14,Cc1csc(CNC(=O)N2CCN(Cc3ccco3)CC2)n1,5.266
15,CN(CCCc1cnn(C)c1)Cc1cc2n(n1)CCCN(C)C2,2.304
16,Cc1noc(C)c1CN1CCOCC12CCN(c1nccs1)CC2.O=C(O)C(F)(F)F,-2.189
17,c1cc(CN2CCCC(c3ccnc4nccn34)C2)ccn1 (centres undefined),21.25
18,Cc1nn(Cc2ccc(F)cc2)c2[nH]nc(N)c12,41.44
19,Cc1ccc(C(=O)NS(=O)(=O)c2ccc3c(c2)OCCCO3)o1,-1.542
20,Cn1cc(NC(=O)N2CCC(c3ccccc3)CC2)ccc1=O,23.03
21,c1cc2c(cc1CN1CCN(Cc3noc(C4CC4)n3)CC1)OCO2,10.54
22,COc1cc(C)cc(OC)c1C(C(=O)O)N(C)Cc1c(C)nn(C)c1C (centres undefined),1.527
23,CC(=O)N(Cc1noc(C2CC2)n1)C1CCN(CC2CCOCC2)C1 (centres undefined),-29.12
24,c1ccc(C(NCc2nnc(-c3ccco3)o2)C2CCC2)cc1 (centres undefined),14.05
25,Cc1nc(NC(=O)c2c(-n3cnnn3)sc3c2CCCC3)sc1C,19.43
26,NC(=O)C(NC(=O)COC1CCCCC1)c1ccccc1 (centres undefined),22.67

row,Structure (SMILES),Percent Effect [%]
1,CCCn1cc(-c2cc(-c3c[nH]cn3)c(C#N)c(N)n2)c(C)n1,4.241
2,NCc1ccccc1Sc1ccc(O)cc1.O=C(O)/C=C\C(=O)O,11.62
3,COCC(=O)N1C[C@@H]2OCCN(Cc3c(C)noc3C)[C@@H]2C1,-0.2298
4,CN(C)[C@@H]1CN(Cc2ccccc2O)C[C@H]1c1cn(C)c2ccccc12.Cl,107.3
5,Cc1nc(N)sc1C(=O)N1Cc2ccccc2OC2(CCOCC2)C1,-56.78
6,CC(C)C[C@H](N)COc1cccc(F)c1Oc1ccc(Cl)cc1,107.4
7,COC1CCN(C(=O)CC(C)(C)C)CC(=O)N(C)c2ccccc21 (centres undefined),2.903
8,O=C(N1CCOCC1)[C@@]12CCO[C@@H]1CCN(C1CCCCC1)C2.O=C(O)C(F)(F)F,-10.99
9,O=C(CN1CCc2sccc2C1)Nc1ccnc2ccnn12,105.2
10,CCn1cc(C(=O)NCc2csc(C3CC3)n2)c(C)n1,26.12
11,Cc1cc(NS(=O)(=O)c2ccccc2F)ccc1-n1cccc1C(=O)O,63.88
12,Cc1cccc(NC2CCN(C(=O)Nc3cn[nH]c3)CC2)n1,5.834
13,COc1ccc(CN2CCC3(CC2)CCN(CC2CC2)C3=O)cc1.O=C(O)C(F)(F)F,6.492
14,Cl.O=C(c1ccnc(C2CCNCC2)c1)N1CCCC1,-26.15
15,CC(=O)N1CCCC1c1ccc(Br)cn1 (centres undefined),-5.926
16,CC(C)c1ccc(CN[C@@H]2COC[C@H]2c2ccc(F)cc2)cc1,38.02
17,Fc1ccccc1-c1cccc(C2CCCN(C3CCOCC3)C2)n1 (centres undefined),36.89
18,FC(F)(F)c1cc(C2CCN(c3cnccn3)CC2)n2ccnc2n1,47.21
19,Cn1cc(S(=O)(=O)NCC(C)(O)c2ccsc2)cn1 (centres undefined),-58.46
20,CC[C@@H]1N(Cc2ccsc2)CCC[C@]12CCC(=O)N2CCOC.O=C(O)C(F)(F)F,13.62
21,Cc1ccc(NC2CCN(C(=O)Cc3cccs3)CC2)nn1,-3.843
22,Cc1nc(C)n(CC2CCCN(Cc3cccnc3)C2)n1 (centres undefined),6.124
23,O=C(c1cc(COc2ccc3c(c2)OCO3)[nH]n1)N1CCCC(O)C1 (centres undefined),44.89
24,CC1CCN(C(=O)C2CC(=O)N(c3cnn(C(C)C)c3)C2)CC1 (centres undefined),-3.187
25,O=C(NCc1ccccn1)[C@@]12CCO[C@@H]1CCN(Cc1ccccn1)C2.O=C(O)C(F)(F)F.O=C(O)C(F)(F)F.O=C(O)C(F)(F)F,-14.31
26,Cc1cc(=O)[nH]c(-n2nc(-c3cccs3)cc2N)n1,98.99

row,Structure (SMILES),Percent Effect [%]
1,CN1CCCN(C(=O)c2cnsn2)c2cc(Cl)ccc21,23.17
2,Cc1cc(NC(=O)Cn2ccc(=O)c3ccccc32)[nH]n1,-8.025
3,COc1ccc(CC(=O)NCCCc2nnc3nc(C)cc(C)n23)cc1,-52.99
4,CC(=O)N1CCCC1c1nc(CN(C)C(=O)C(C)C)cc(N(C)C)n1 (centres undefined),52.18
5,COc1cccc(C2SCC(=O)Nc3ccsc32)c1OC (centres undefined),25.58
6,Cc1cccc(CN2CC[C@@H]3[C@@H]2CCN3C(=O)Cc2cccs2)n1.O=C(O)C(F)(F)F.O=C(O)C(F)(F)F,14.31
7,COCC1CN(C(=O)Nc2cc(Cl)cc(Cl)c2)CCO1 (centres undefined),13.66
8,COc1ccc(C)cc1NC(=O)Nc1cnc(O)nc1O,28.36
9,c1ccc(C2CCCN(c3cncc(-n4cccn4)n3)CC2)cc1 (centres undefined),42.47
10,CC(Cn1cccn1)NCc1csc(-c2ccsc2)n1 (centres undefined),13.88
11,Cc1cccc(SC2CCN(C(=O)CCCS(N)(=O)=O)CC2)c1,37.58
12,c1cc(-c2cscn2)cc(N2CCC(NCCc3cccs3)CC2)c1,60.71
13,CCS(=O)(=O)N1CC(c2nc(-c3ccsc3)no2)C1,-31.96
14,COCCN(C)C[C@@H]1CN(C(=O)c2ccc(OC)c(F)c2)C[C@@H]1CO,3.272
15,O=C(O)c1cc(/C=C/c2ccccc2)ncn1,65.58
16,CCc1cc(=O)[nH]c(NC2CCN(S(=O)(=O)c3ccccc3)CC2)n1,69.51
17,COc1ccc(CN2C[C@@H]3CC[C@H](C2)N(S(C)(=O)=O)C3)cc1,-9.044
18,COCCC(=O)N1CCC(c2cncc(Oc3cccnc3)n2)CC1,-4.018
19,O=S(=O)(Nc1cnc(N2CCCC2)nc1)c1ccc(F)cc1F,-10.3
20,CC(OCC1CC1)C(=O)Nc1nccn1Cc1ccccc1 (centres undefined),51.13
21,CN(C)CCn1c(=O)oc2ccc(NC(=O)CSc3ccccc3)cc21,68.34
22,Cc1nn(C)c(N(C)C)c1CNCC(O)c1ccccc1 (centres undefined),-2.094
23,COc1ccc(Cl)cc1CCNC(=O)NCc1ncnn1C,19.31
24,CCc1cc(C(C)Nc2nc(-c3cccnc3)nc3c2CNC3)on1 (centres undefined),9.073
25,Cc1ccc(S(=O)(=O)Nc2ccc(-n3cccc3C(=O)O)c(C)c2)s1,77.19
26,O=C(O)c1ccnc2c(Br)cccc12,13.48

row,Structure (SMILES),Percent Effect [%]
1,CC1(Cc2ccc(F)cc2)Cc2cc(C(=O)NCCO)ccc2O1 (centres undefined),0.603
2,O=C1CCC(=O)N1c1nn(Cc2ccc(F)cc2)cc1Cl,-47.77
3,CCCOc1ccc(Cl)cc1C(=O)N1CCC(n2cncn2)CC1,-8.806
4,CCN(C(=O)c1cc(C)oc1C)C1CC1,4.626
5,O=C(NCCN1CCc2ccccc21)c1cc(-c2ccc(O)cc2)n[nH]1,53.46
6,Cc1cc(NC(=O)c2ccc(C)c(F)c2)[nH]n1,32.04
7,CC(C)N(C(=O)CCc1ccco1)C1CCOCC1,2.754
8,COCCNC(=O)N1CCCC(COc2ccccc2)C1 (centres undefined),32.08
9,COc1ccc(C(NCc2ccc(C#N)cc2)C2CC2)cc1.Cl (centres undefined),-15.68
10,Cc1cnn(CC(C)NCc2nc(-c3ccoc3)no2)c1 (centres undefined),-18.82
11,Cc1nc(N2CCOCC2)nc(C)c1NC(=O)Cc1ccc(Cl)cc1,-26.81
12,COc1ccc(CNC(C)c2ccc(Cl)c(Cl)c2)c(OC)c1OC (centres undefined),81.35
13,FC1(F)CCN(Cc2cccnc2)CC12CCN(c1ccccn1)C2.O=C(O)C(F)(F)F.O=C(O)C(F)(F)F.O=C(O)C(F)(F)F (centres undefined),-7.439
14,O=C(c1ccncc1)N1CCC(Cc2cnc3[nH]ccc3c2)CC1,-105.2
15,CN1CCC(c2[nH]ncc2S(C)(=O)=O)CC1,6.792
16,CCN1CCC(CNCc2c[nH]nc2C(C)(C)C)C1.Cl (centres undefined),10.08
17,COCCNC(=O)c1ccoc1CN1c2ccccc2CC1C (centres undefined),34.19
18,CCc1c(C)sc(NC(=O)CN2CCN(CC)CC2)c1C(=O)OC,85.25
19,Cc1ccccc1CC(=O)N1CCCn2cncc2C1,-17.85
20,Clc1cccc(-c2cccc(N3CCC(NC4CCOCC4)CC3)c2)c1,72.63
21,CC(C)N1CCC2(CCN(C(=O)c3cccnc3)CC2)C1.O=C(O)C(F)(F)F.O=C(O)C(F)(F)F,-3.69
22,CCC(C)(C)n1nnnc1C(c1cccs1)N1CCc2ccccc2C1 (centres undefined),77.94
23,COCCN1CCC(NCc2c(C(C)C)nn(C)c2N(C)C)CC1,39.85
24,COC(=O)N1CCC(CNC(=O)C2CCN(S(C)(=O)=O)CC2)CC1,-2.459
25,COCCn1ccc(=O)c(OCC(=O)Nc2ccc(Br)cc2)c1C,27.51
26,CCc1cnc(N2CC[C@H]3[C@@H]2CCC(=O)N3c2ccccc2)nc1.O=C(O)C(F)(F)F,-28.43
